The source of these data is PubChem BioAssay AID720504 (National Center for Advancing Translational Sciences (NCATS), 2013).

About 10,000 (2.8%) of roughly 360,000 compounds were called active. About 4% were inconclusive and are not listed. The sample as a whole holds a higher share of actives than the screen did. A number with no mark means an inactive call. The call rests on the fitted dose curve; in most records, active means well fitted inhibition curve with a large enough effect; inconclusive means small, poorly fitted or top-dose-only effect; inactive means flat fitted curve, though single readings scatter.
On the % scale 0 is the no-effect control and ±100 the full control effect; potency means the concentration at half of the fitted maximal effect.

For this experiment, the target named is Serine/threonine-protein kinase PLK1 (Homo sapiens) (UniProt P53350). The experiment in a line: qHTS for Inhibitors of PLK1-PDB (polo-like kinase 1 - polo-box domain): Primary Screen. Further: nearly all actives have a fitted effect of over 65% in size. On max response, negative = inhibition: series mostly up to about 57 µM. The following applies: Plk1 PBD binding of FITC phosphopeptide, fluorescence polarization. In general terms: Quantitative high-throughput screening tests each substance at several concentrations.
Sequence of Serine/threonine-protein kinase PLK1 (Homo sapiens) (P53350 whole entry, looked up, the tested form may be a part): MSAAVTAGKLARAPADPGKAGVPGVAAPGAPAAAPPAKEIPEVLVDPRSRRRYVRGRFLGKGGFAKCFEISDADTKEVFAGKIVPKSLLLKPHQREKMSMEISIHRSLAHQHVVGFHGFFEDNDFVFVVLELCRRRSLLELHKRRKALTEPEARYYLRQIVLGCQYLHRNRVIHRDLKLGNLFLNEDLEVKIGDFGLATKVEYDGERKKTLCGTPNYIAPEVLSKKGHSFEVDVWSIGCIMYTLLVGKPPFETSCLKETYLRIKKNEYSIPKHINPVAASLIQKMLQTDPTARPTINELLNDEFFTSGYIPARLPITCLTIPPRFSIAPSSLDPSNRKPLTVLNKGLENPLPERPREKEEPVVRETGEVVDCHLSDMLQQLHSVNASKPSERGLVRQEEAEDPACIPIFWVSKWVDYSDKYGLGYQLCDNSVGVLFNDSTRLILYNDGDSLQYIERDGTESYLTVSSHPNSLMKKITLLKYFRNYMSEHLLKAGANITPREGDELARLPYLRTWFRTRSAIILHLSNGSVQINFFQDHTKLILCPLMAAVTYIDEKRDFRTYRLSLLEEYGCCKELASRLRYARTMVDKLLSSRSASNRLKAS
Take `O=C1CC(N2CCN(c3ccc(F)cc3)CC2)C(=O)N1c1ccccc1` (configuration not stated): the max response, negative = inhibition was -2.61%.
On to `CC(=O)c1ccc(N2Cc3ccccc3C2)cc1`, for which the max response, negative = inhibition was -10.7%.
Take `O=c1[nH]c2ccccc2s1`: the max response, negative = inhibition was -9.39%.
Take `Cc1ccc(NC(=O)C(=O)NCC2CCN(C(=O)c3cccc([N+](=O)[O-])c3)CC2)cc1`: the Potency is 29.9 µM (active).
`Cc1ccc(NC(=O)Nc2ccccc2)c(Br)c1`: the max response, negative = inhibition was -8.61%.
Same read-out and setting: the value for `CCn1c(=S)sc2c(=O)n(CC(=O)Nc3cccc(Br)c3)c(C)nc21` was 5.75%.
For the compound `Cn1sc(=O)c2cc(S(=O)(=O)NC3CC3)ccc21`, the Potency is 2.12 µM (active).
`O=c1cc(-c2ccccc2)nc(N2CCCCC2)[nH]1`: the Potency was 23.8 µM (active).
Consider `CCc1ccccc1NC(=O)CSc1nnc([C@@H](NC(=O)OC(C)(C)C)C(C)CC)o1` (some centres not stated), for which the max response, negative = inhibition was -15.7%.
The same measure, in the same setting: the value for `CC(=O)NCCC(=O)Nc1cc(S(=O)(=O)N2CCOCC2)ccc1N1CCOCC1` was -0.805%; that for `CCOc1ccccc1NC(=O)c1cc(S(=O)(=O)N2CCC3(CC2)OCCO3)ccc1F` was -1.47%; that for `Cc1cccc(N2C(=O)c3ccc(C(=O)Nc4cccc(C(=O)O)c4)cc3C2=O)c1` was 2.25%.
In the case of `COCCOC(=O)c1sc(=S)n(CCOC)c1N`, the Potency is 23.8 µM (active).
For `CC(C)(C)c1ccc(C(=O)CSc2ncn[nH]2)cc1`, the Potency is 20 µM (active).
`CCOc1ccc(Cl)cc1-c1cc(C(=O)NCc2cccs2)[nH]n1`: the max response, negative = inhibition was -0.638%.
Same read-out and setting: as for `COc1ccc(-c2ccc(CN3C(C(C)C)C(=O)N(Cc4cn(CC5CCCCC5)nn4)CCS3(=O)=O)cc2)cn1` (configuration not stated), the figure is -14.8%.
Consider `COc1ccc(NC(=O)/C(C#N)=C\c2cc(OC)c(OCc3ccc(C(=O)O)cc3)cc2Br)cc1`, for which the Potency is 10.6 µM (active).
For `COc1ccc(S(=O)(=O)NC(=O)C2(C)CCN2C(=O)COc2ccc(Cl)cc2)cc1` (configuration not stated), the max response, negative = inhibition is -3.35%.
On the same count and under the same terms, the value for `CCc1ccc([C@@H]2CC(=O)[C@@H]3CN(S(=O)(=O)c4ccc(C)cc4)[C@H](c4ccc(Cl)cc4)C[C@@H]3N2S(=O)(=O)c2ccc(C)cc2)cc1` was 3.16%; that for `O=S1(=O)CC(N2CCN(CCO)CC2)CN1Cc1cn(Cc2ccc(Cl)cc2)nn1` (configuration not stated) was -4.51%; that for `CC(O)(c1cccc(F)c1)c1nc(-c2ccc3c(c2)OCO3)cs1` (configuration not stated) was -0.065%.
Consider `CCOC(=O)[C@]12CCCC=C1N(CCC1=CCCCC1)C(=O)[C@H](CC(=O)NCCCOC)C2`, for which the max response, negative = inhibition is 2.46%.
Consider `CC(C)(C)NC(=O)NC(=O)COC(=O)C1c2ccccc2Oc2ccccc21`, for which the max response, negative = inhibition was -13.1%.
Consider `COc1cccc(-c2nc(CS(=O)(=O)CC(=O)NCCc3ccc(OC)c(OC)c3)c(C)o2)c1`, for which the Potency was 18.9 µM (active).
As for `O=C(O)C(=Cc1ccc([N+](=O)[O-])cc1)CCc1ccccc1`, the max response, negative = inhibition is -6.74%.
Same read-out and setting: as for `C[C@H]1CN([C@@H](C)CO)C(=O)CCCn2cc(nn2)CO[C@@H]1CN(C)S(=O)(=O)c1ccc(-c2ccccc2)cc1`, the figure is -23.9%; as for `CCOC(=O)[C@]12CCCC=C1N(Cc1ccc(Cl)cc1Cl)C(=O)[C@H](CC(=O)N1CCCCC1)C2`, -4.73%.
On to `Cc1ccccc1N1CC(C(=O)Nc2nnc(SCCC3OCCO3)s2)CC1=O` (configuration not stated), for which the Potency was 21.2 µM (active).
Take `Cc1ccc(NN=Nc2nc3c([nH]2)c(=O)n(C)c(=O)n3C)cc1`: the Potency was 23.8 µM (active).
In the case of `CCn1c(CC(=O)Nc2ccc(C)cc2)nnc1SCC(=O)Nc1nc(C)cs1`, the Potency was 26.7 µM (active).
On to `CCOC(=O)N1CCN(C(c2cccnc2)c2ccc3cccnc3c2O)CC1` (configuration not stated), for which the Potency is 5.97 µM (active).
As for `O=C1CCNCCN1[C@H](CO)Cc1ccccc1`, the max response, negative = inhibition is -3.76%.
Turning to `Cc1cccc(C)c1NC(=O)CN1CCN(c2ccc(F)cc2)CC1`, the max response, negative = inhibition is -2.75%.
As to `CN(CCc1ccccc1)c1ccc([N+](=O)[O-])cn1`, the max response, negative = inhibition is -3.04%.
Same read-out and setting: as for `CCOc1cc(/C=N/NC(=O)c2ccncc2)cc(Br)c1O`, the figure is -2.72%.
Regarding `CCCNC(=O)c1cc(C2CCCCN2S(=O)(=O)c2ccc(C#N)cc2)on1` (configuration not stated), the max response, negative = inhibition is 6.75%.
Same read-out and setting: as for `CCn1c(/C=N/NC(=O)c2ccc(OC)cc2)nc2ccccc21`, the figure is 1.71%; as for `O=C(N=C1SC2CS(=O)(=O)CC2N1Cc1ccccc1)c1ccccc1` (configuration not stated), -10.4%.
With `COc1ccc(CNC(=O)C2CCN(S(=O)(=O)N3CCOCC3)CC2)cc1`, the max response, negative = inhibition was 3.12%.
`O=C1NC[C@H](Cc2ccc(O)cc2)N(C[C@H]2CCCN2C[C@H](Cc2ccccc2)N2C[C@H](Cc3ccccc3)N(CCc3ccccc3)C(=O)C2=O)C1=O`: the max response, negative = inhibition is -6.61%.
Still for that read-out and setting: as for `CC1(C(=O)NCc2ccc3c(c2)OCO3)CCN1C(=O)Cc1cccs1` (configuration not stated), the figure is 10.1%; as for `CCOc1ncccc1C(=O)Nc1ccc(S(=O)(=O)Nc2nc(C)cc(C)n2)cc1`, 0.589%.
On the same count and under the same terms, as for `COc1ccc(-n2nc3c(N4CCC(C(=O)NCc5ccccc5)CC4)nnc(C)c3c2C)cc1`, the figure is -9.59%.
The same measure, in the same setting: the value for `O=C(c1cc(-c2ccc(Cl)cc2)on1)N1CCN(c2ccccc2)CC1` was -5.98%.
`COc1cc(CNc2ncnc3c2ncn3[C@H]2CN(Cc3cccs3)C[C@@H](CO)O2)cc(OC)c1OC`: the max response, negative = inhibition is -6.55%.
`CCCCc1ccc(S(=O)(=O)NC(=O)C2(C)CCN2C(=O)c2ccccc2)cc1` (configuration not stated): the max response, negative = inhibition was -13.3%.
On the same count and under the same terms, as for `C[C@H](NC(=O)CC[C@H]1O[C@@H](n2ccc(=O)[nH]c2=O)[C@H](O)[C@@H]1O)c1cccc2ccccc12`, the figure is -3.83%; as for `CC1(C)OC(=O)C2=C(C[C@@H](C3CC3)O[C@H]2CCc2cccc(Cl)c2)O1`, 4.74%; as for `COC(=O)[C@@]1(Cc2ccc(OC)cc2)[C@H]2c3cc(C(=O)N4CCCC4)n(Cc4ccc(OC(F)(F)F)cc4)c3C[C@H]2CN1C(=O)c1ccccc1`, 4.68%.
Take `C[C@@H]1Cn2cnc(C(=O)Nc3ccc(CNC(=O)OC(C)(C)C)cc3)c2C(=O)N1`: the max response, negative = inhibition was -11.4%.
Still for that read-out and setting: the value for `O=C(CN1C(=O)NC2(CCc3ccccc32)C1=O)NC1CCCCC1` (configuration not stated) was 2.51%; that for `COc1cccc(NC(=O)c2nn(C34CC5CC(CC(C5)C3)C4)cc2[N+](=O)[O-])c1` was 1.45%.
As for `CCN(CC)S(=O)(=O)c1ccc(N(C)Cc2ccc(C(F)(F)F)cc2)nc1`, the Potency is 29.9 µM (active).
Regarding `CC1=C(C(=O)N2CCOCC2)CC(CC(=O)NCCN2CCOCC2)C(=O)N1CCC1=CCCCC1` (configuration not stated), the max response, negative = inhibition is 1.89%.
Take `CSc1nc(N(C)NC(=O)c2cccc(C)c2)c2ccccc2n1`: the max response, negative = inhibition was -6.24%.
Take `Cc1ccoc1C(=O)Nc1cccc(Oc2ccccc2)c1`: the Potency was 29.9 µM (active).
For `CN(C)c1ccc(-c2nnc(-c3cccnc3)o2)cc1`, the max response, negative = inhibition is 3.15%.
Still for that read-out and setting: the value for `CCCCNC(=O)OC1CC2CC1[C@H]1CCCCN1C2=O` (some centres not stated) was -1.73%; that for `COc1ccc(C(C(=O)Nc2c(C)cccc2C)N2CCN(c3ccc(C)cc3)CC2)cc1` (configuration not stated) was -1.1%; that for `Cc1cc(C)c(NC(=O)CN2CCCCCC2)c(C)c1` was -2.23%.
The same measure, in the same setting: the value for `Cc1cc(NC(=O)c2ccccc2C)no1` was -3.17%; that for `CCCCCn1nnnc1C1c2ccccc2C(=O)N1Cc1ccco1` (configuration not stated) was -6.84%.
For the compound `CC1=CC(=C(C#N)c2nc3ccccc3s2)C=C(C)N1c1ccc(F)cc1F`, the Potency is 21.2 µM (active).
With `COc1ccc(Br)c(Cn2c(C)c(C(=O)NCc3cccs3)sc2=O)c1`, the max response, negative = inhibition is 8.23%.
The same measure, in the same setting: as for `CCN1CCCC1CNC(=O)c1ccc2c(c1)NC(=O)/C(=C\c1ccccc1F)S2` (configuration not stated), the figure is 0.0941%.
With `CO[C@@H]1CN(C)C(=O)c2cc(NC(=O)Nc3cc(F)ccc3F)ccc2OC[C@H](C)N(C(=O)c2ccccn2)C[C@@H]1C`, the max response, negative = inhibition was -4.19%.
Same read-out and setting: the value for `CN(Cc1cn(Cc2ccc(C(F)(F)F)cc2)nn1)C1CN(Cc2cn(Cc3ccc(C(F)(F)F)cc3)nn2)S(=O)(=O)C1` (configuration not stated) was -2.76%.
As to `COc1cc(C(=O)OCCCN2CCOCC2)cc(OC)c1OC`, the max response, negative = inhibition is 0.976%.
Regarding `CCOc1ccc(NC(=O)C(C)N2C(=O)c3ccccc3C2=O)cc1` (configuration not stated), the max response, negative = inhibition was -11.1%.
Take `Cc1ccc(CSc2nsc(C)c2C#N)cc1`: the Potency was 15 µM (active).
Take `CCOC1=C2CN(S(=O)(=O)c3ccc(C)cc3)[C@H](c3cccs3)C[C@H]2[C@H]2C(=O)N(c3ccccc3)C(=O)[C@H]2C1`: the max response, negative = inhibition was -0.0091%.
Still for that read-out and setting: the value for `CC(=O)Nc1cccc(-c2cc(NC(C)=O)c3ncc(-c4ccccc4)n3c2)c1` was -16.7%; that for `CCn1c(SCC(=O)NC2=NCCS2)nnc1C(C)NC(=O)c1ccccc1F` (configuration not stated) was -16.2%; that for `COCCCNC(NC(=O)c1ccc(OC)cc1)C(Cl)(Cl)Cl` (configuration not stated) was 5.66%.
Turning to `CCn1c(SCC(=O)N/N=C/C=C/c2ccccc2[N+](=O)[O-])nnc1-c1ccccc1`, the Potency is 23.8 µM (active).
Take `COc1ccc(N)c(C)c1`: the max response, negative = inhibition is -0.841%.
With `COc1cc(/C=N/Nc2ccc(C)cc2)cc(Br)c1O`, the Potency is 29.9 µM (active).
For the compound `CC(=O)N=c1ncn(CC(COC(C)=O)OC(C)=O)c2nc[nH]c12` (configuration not stated), the max response, negative = inhibition is -2.18%.
On the same count and under the same terms, the value for `CSc1ccc(CNC(=O)C2(C)CCCN2C)cc1` (configuration not stated) was -4.46%; that for `CC(Sc1nnc2c(n1)C1CCC2(C)C1(C)C)C(=O)Nc1ccccc1` (configuration not stated) was 1.59%; that for `O=C(C(=O)N1CCC(c2ccccc2)CC1)c1ccccc1` was 3.91%.
`CC(OC(=O)c1cccnc1Cl)C(=O)NC1CCCCC1` (configuration not stated): the max response, negative = inhibition was 1.67%.
Still for that read-out and setting: as for `CC(=O)c1cccc(NC(=S)N2CCCC2)c1`, the figure is -6.15%; as for `Cc1c(C)c2cc3c4c(oc3c(C)c2oc1=O)CCCC4`, -0.836%.
On to `Cc1cccc(N2CCN(C(=O)C3CCN(S(=O)(=O)c4cnc[nH]4)CC3)CC2)c1C`, for which the max response, negative = inhibition is 3.15%.
Regarding `CC(C)/C=N/NC(=O)c1cc(Br)ccc1O`, the max response, negative = inhibition is -13.1%.
As to `C[C@@H]1CN([C@@H](C)CO)C(=O)c2c(c3ccccc3n2C)-c2ccccc2CO[C@H]1CN(C)C(=O)C1CC1`, the max response, negative = inhibition was -5.93%.
